PubChem BioAssay (EPA / NIEHS)
Records with an inconclusive call do not appear. The source made the active and inactive calls. The calls were made as follows, unless noted: active = hit-call score of the fitted dose curve at least 0.9, where 1 is the maximum; inactive = score below 0.9.

How the values were obtained:
[1] = ATG_NFI_CIS: Attagene CIS-FACTORIAL HepG2 Assay for human Nuclear Factor I (NFI) (AID 2282989); conditions: HepG2 cis-regulatory reporter, NFI response element transcription; actives raise or lower the signal
In short: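 Cells: human liver HepG2, transiently transfected with promoter-regulated reporter transcription units. Exposure 24 h. Detection: fluorescent RT-PCR products separated by capillary electrophoresis, normalised to DMSO negative control.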

[2] = target: Myc proto-oncogene protein (Homo sapiens) (UniProt P01106); assay: ATG_Myc_CIS: Attagene CIS-FACTORIAL HepG2 Assay for human Myelocytomatosis (Myc) Proto-Oncogene Transcription Factor (AID 2282990); conditions: HepG2, Attagene cis-reporter transcription factor activity; actives raise or lower the signal
Sequence of Myc proto-oncogene protein (Homo sapiens) (P01106 whole entry, looked up): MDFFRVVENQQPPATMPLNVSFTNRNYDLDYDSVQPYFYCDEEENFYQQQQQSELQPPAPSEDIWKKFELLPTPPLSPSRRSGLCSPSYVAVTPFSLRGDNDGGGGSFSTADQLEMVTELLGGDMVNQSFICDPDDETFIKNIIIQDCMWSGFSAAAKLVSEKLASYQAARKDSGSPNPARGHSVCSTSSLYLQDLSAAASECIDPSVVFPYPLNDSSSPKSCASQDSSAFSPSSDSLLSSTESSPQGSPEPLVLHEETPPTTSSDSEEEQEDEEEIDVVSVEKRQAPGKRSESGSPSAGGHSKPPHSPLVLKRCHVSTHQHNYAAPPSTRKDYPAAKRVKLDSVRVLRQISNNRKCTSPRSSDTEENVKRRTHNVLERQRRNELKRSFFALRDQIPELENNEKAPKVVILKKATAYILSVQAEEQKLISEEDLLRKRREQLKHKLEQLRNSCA
In short: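 Transiently transfected HepG2 cells bearing cis-promoter reporter units for endogenous transcription factors; 24 h exposure. Reporter mRNA measured by RT-PCR, 6-FAM primer extension, HpaI cut and capillary electrophoresis; bidirectional fit relative to DMSO.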

[3] = ATG_NRF2_ARE_CIS: Attagene CIS-FACTORIAL HepG2 Assay for human Nuclear Factor Erythroid 2 Related Factor 2 (NFR2) response to Antioxidant Response Elements (ARE) (AID 2282992); conditions: HepG2 Attagene ARE/NRF2 reporter, transcription factor activity; actives raise or lower the signal;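 as to AC50: reporter mRNA level measured by RT-PCR and capillary electrophoresis fluorescence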
In short: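 Fluorescence intensity of reporter-specific cDNA fragments, separated by capillary electrophoresis, reflects mRNA induction in transfected HepG2 cells at 24 h. Activity is fitted bidirectionally, DMSO serving as baseline.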

[4] = ATG_Oct_MLP_CIS: Attagene CIS-FACTORIAL HepG2 Assay for human Octamer-Binding Transcription Factor (Oct) (AID 2282993); conditions: HepG2 Attagene cis-factorial Oct reporter, mRNA; actives raise or lower the signal
In short: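 HepG2, transient MRTU transfection, cis promoter elements; 24 h dosing; RT-PCR/CE fluorescence read-out of reporter mRNA; fit both directions vs DMSO.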

[5] = target: Cellular tumor antigen p53 (Homo sapiens) (UniProt P04637); assay: ATG_p53_CIS: Attagene CIS-FACTORIAL HepG2 Assay for human p53 Transcription Factor (AID 2282994); conditions: HepG2 p53 cis-element reporter, Attagene mRNA; actives raise or lower the signal
Sequence of Cellular tumor antigen p53 (Homo sapiens) (P04637 whole entry, looked up): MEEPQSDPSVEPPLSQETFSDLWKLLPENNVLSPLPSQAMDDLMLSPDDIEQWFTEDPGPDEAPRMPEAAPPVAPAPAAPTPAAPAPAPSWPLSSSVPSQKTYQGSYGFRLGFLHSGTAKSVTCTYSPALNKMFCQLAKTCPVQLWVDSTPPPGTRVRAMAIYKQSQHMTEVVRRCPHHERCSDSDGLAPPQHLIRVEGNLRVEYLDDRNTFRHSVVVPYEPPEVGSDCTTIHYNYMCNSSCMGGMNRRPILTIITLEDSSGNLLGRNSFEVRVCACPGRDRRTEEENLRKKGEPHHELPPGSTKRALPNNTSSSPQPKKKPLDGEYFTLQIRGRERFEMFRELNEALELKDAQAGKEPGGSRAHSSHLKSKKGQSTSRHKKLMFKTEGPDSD
In short: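 Transiently transfected HepG2 (multiple cis reporter transcription units); exposure 24 h; reporter RNA via RT-PCR, 6-FAM extension, 2 h HpaI digest at 37 C, CE detection; DMSO baseline.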

[6] = BSK_3C_TissueFactor: BioMAP Diversity Plus: 3C Assay for Tissue Factor Biomarker Activity (AID 2282997); conditions: BioMAP 3C HUVEC, tissue factor biomarker readout; actives raise or lower the signal
In short: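 After a 24 h chemical exposure of primary human umbilical vein endothelial cells, Tissue Factor levels were quantified by ELISA.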

[7] = BSK_3C_uPAR: BioMAP Diversity Plus: 3C Assay for Urokinase-type plasminogen activator receptor (uPAR) Biomarker Activity (AID 2282998); conditions: BioMAP 3C HUVEC, uPAR biomarker ELISA; actives raise or lower the signal
In short: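 A multiplexed primary-cell system built on human umbilical vein endothelium was used, with chemical present for 24 h before reading. Cell-surface uPAR was detected by ELISA; signal change in either direction counted against DMSO.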

[8] = BSK_3C_VCAM1: BioMAP Diversity Plus: 3C Assay for Vascular cell adhesion molecule 1 (VCAM1) Biomarker Activity (AID 2282999); conditions: BioMAP 3C HUVEC, VCAM1 ELISA, cytokine-stimulated; actives raise or lower the signal
In short: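 HUVEC primary cells, 24 h compound exposure; VCAM-1 by ELISA; gain/loss of signal fitted bidirectionally vs DMSO baseline.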

[9] = BSK_4H_Eotaxin3: BioMAP Diversity Plus: 4H Assay for Eotaxin 3 Biomarker Activity (AID 2283000); conditions: primary human endothelial cells (HUVEC); actives raise or lower the signal
In short: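 Chemicals were added to human umbilical vein endothelium cultures, and Eotaxin-3 was quantified by ELISA at 24 h. Values were derived by bidirectional fitting with DMSO serving as negative control and activity baseline.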

[10] = target: human Peroxisome Proliferator-activated Receptor delta (PPARd), PPARD (gene 5467) (UniProt Q03181); assay: ATG_PPARd_TRANS: Attagene TRANS-FACTORIAL HepG2 Assay for human Peroxisome Proliferator-activated Receptor delta (PPARd) (AID 2283002; active = hit-call score of the fitted dose curve at least 0.9, where 1 is the maximum)
Sequence of human Peroxisome Proliferator-activated Receptor delta (PPARd), PPARD (gene 5467) (Q03181 whole entry, looked up, the tested form may be a part): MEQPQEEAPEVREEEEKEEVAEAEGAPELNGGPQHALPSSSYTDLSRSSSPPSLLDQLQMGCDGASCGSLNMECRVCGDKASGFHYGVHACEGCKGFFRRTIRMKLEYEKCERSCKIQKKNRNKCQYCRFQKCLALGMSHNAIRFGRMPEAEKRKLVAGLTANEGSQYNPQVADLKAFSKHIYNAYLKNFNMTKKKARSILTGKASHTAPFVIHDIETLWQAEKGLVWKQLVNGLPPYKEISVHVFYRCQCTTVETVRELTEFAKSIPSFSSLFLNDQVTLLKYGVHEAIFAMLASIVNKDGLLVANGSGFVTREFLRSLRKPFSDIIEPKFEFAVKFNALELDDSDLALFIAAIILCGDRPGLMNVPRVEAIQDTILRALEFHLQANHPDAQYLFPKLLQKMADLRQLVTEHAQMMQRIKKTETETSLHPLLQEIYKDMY
In short: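 HepG2 cells transiently transfected with GAL4-UAS multiplexed reporter units driven by exogenous chimeric NR-GAL4 proteins; 24 h compound exposure. Reporter mRNA measured by RT-PCR, 6-FAM primer extension, HpaI digestion and capillary electrophoresis; gain of signal fitted relative to DMSO.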

[11] = read-out: Intercellular Adhesion Molecule 1 (ICAM1), ICAM1 (gene 3383); assay: BSK_3C_ICAM1: BioMAP Diversity Plus: 3C Assay for Intercellular Adhesion Molecule 1 (ICAM1) Biomarker Activity (AID 2283003); conditions: primary human endothelial cells (HUVEC); actives raise or lower the signal
In short: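 ELISA read-out of ICAM-1; HUVEC (primary human), 3C system, 24 h post-dosing; bidirectional fit vs DMSO baseline.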

[12] = target: human Retinoic Acid Receptor beta (RARb), RARB (gene 5915) (UniProt P10826); assay: ATG_RARb_TRANS: Attagene TRANS-FACTORIAL HepG2 Assay for human Retinoic Acid Receptor beta (AID 2283004; active = hit-call score of the fitted dose curve at least 0.9, where 1 is the maximum)
Sequence of human Retinoic Acid Receptor beta (RARb), RARB (gene 5915) (P10826 whole entry, looked up): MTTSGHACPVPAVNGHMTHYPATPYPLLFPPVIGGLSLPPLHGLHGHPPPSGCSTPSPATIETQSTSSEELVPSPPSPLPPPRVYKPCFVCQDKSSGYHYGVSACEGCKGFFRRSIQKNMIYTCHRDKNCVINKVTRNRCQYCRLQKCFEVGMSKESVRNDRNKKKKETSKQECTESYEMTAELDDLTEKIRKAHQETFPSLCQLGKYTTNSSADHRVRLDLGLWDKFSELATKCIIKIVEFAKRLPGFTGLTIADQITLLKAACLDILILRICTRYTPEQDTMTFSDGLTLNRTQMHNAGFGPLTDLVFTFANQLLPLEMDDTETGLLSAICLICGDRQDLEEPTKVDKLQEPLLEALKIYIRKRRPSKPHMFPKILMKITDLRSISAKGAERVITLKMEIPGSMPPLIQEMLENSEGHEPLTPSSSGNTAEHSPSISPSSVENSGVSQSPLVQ
In short: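 Transient transfection of HepG2 with multiple reporter units → chemical dosing, 24 h → total RNA isolation → RT with oligo(dT) → reporter-specific PCR, 6-FAM primer extension, HpaI digest → capillary electrophoresis. Positive direction vs DMSO control.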

[13] = target: Retinoic acid receptor alpha (Homo sapiens) (UniProt P10276); assay: ATG_RARa_TRANS: Attagene TRANS-FACTORIAL HepG2 Assay for human Retinoic Acid Receptor alpha (RARa) (AID 2283005; active = hit-call score of the fitted dose curve at least 0.9, where 1 is the maximum;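 as to AC50: potency for increased reporter signal meaning RARa activation over DMSO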)
Sequence of Retinoic acid receptor alpha (Homo sapiens) (P10276 whole entry, looked up, the tested form may be a part): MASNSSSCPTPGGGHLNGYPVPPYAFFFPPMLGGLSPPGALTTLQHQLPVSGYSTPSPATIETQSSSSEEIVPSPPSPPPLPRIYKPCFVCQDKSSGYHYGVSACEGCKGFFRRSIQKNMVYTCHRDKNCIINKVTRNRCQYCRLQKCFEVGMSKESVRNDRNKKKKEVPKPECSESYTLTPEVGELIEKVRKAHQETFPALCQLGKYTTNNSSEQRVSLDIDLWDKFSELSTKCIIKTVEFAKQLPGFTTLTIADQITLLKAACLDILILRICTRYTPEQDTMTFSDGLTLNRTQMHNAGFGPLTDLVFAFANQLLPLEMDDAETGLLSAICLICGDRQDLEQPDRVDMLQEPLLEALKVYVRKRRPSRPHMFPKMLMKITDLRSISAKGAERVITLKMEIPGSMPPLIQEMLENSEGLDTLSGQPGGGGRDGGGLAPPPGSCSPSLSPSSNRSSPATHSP
In short: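 HepG2 transiently transfected with multiplex GAL4-UAS reporter units including a human RARa–GAL4 chimera; 24 h compound exposure. Reporter mRNA quantified by RT-PCR, 6-FAM labeling and capillary electrophoresis; gain of signal versus DMSO.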

[14] = BSK_3C_Proliferation: Cell Proliferation Assessment in the BioMAP Diversity Plus: 3C Assay (AID 2283006); conditions: primary human endothelial cells (HUVEC);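 as to AC50: potency may reflect either rise or fall in cell number versus DMSO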
In short: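 HUVEC, sub-confluent; 48 h chemical exposure; 10% TCA fix, 0.1% SRB stain, A560 total protein. Gain or loss of signal fitted both directions vs DMSO control.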

[15] = target: Peroxisome proliferator-activated receptor gamma (Homo sapiens) (UniProt P37231); assay: ATG_PPARg_TRANS: Attagene TRANS-FACTORIAL HepG2 Assay for human Peroxisome Proliferator-activated Receptor-gamma (PPARg) (AID 2283007; active = hit-call score of the fitted dose curve at least 0.9, where 1 is the maximum)
Sequence of Peroxisome proliferator-activated receptor gamma (Homo sapiens) (P37231 whole entry, looked up, the tested form may be a part): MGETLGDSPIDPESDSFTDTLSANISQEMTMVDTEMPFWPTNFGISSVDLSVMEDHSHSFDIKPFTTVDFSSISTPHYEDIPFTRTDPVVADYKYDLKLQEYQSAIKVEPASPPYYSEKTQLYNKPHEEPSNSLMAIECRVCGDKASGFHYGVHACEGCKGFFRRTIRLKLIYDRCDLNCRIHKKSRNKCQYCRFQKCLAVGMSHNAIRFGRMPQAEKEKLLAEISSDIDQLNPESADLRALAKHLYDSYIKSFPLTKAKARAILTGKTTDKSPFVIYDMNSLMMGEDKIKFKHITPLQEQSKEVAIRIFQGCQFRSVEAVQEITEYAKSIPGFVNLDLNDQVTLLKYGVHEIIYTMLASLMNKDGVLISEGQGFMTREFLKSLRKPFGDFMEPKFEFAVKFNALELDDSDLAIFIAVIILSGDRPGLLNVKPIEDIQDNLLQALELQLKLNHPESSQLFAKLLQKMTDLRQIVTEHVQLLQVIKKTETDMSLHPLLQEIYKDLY
In short: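 A TRANS-format multiplexed reporter assay measures activity of an exogenous chimeric NR-Gal4 protein in HepG2 cells. After 24 h of chemical exposure, reporter transcripts are amplified, fluorescently labelled and sized by capillary electrophoresis, with gain of signal scored against DMSO.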

[16] = target: Nuclear receptor subfamily 1 group I member 2 (Homo sapiens) (UniProt O75469); assay: ATG_PXR_TRANS: Attagene TRANS-FACTORIAL HepG2 Assay for human Pregnane X Receptor (PXR) (AID 2283008; active = hit-call score of the fitted dose curve at least 0.9, where 1 is the maximum)
Sequence of Nuclear receptor subfamily 1 group I member 2 (Homo sapiens) (O75469 whole entry, looked up, the tested form may be a part): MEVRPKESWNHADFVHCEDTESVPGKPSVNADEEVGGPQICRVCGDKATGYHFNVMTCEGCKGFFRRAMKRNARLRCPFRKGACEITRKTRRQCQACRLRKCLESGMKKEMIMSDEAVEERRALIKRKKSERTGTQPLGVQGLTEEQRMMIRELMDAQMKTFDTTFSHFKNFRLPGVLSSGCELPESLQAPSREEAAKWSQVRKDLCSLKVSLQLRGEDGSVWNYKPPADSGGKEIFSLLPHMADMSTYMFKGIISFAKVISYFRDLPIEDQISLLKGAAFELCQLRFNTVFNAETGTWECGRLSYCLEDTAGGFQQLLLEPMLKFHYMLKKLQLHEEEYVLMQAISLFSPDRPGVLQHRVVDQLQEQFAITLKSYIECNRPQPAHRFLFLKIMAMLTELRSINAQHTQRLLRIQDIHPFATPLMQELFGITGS
In short: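 Transient HepG2 transfectants carrying multiplexed reporter transcription units; PXR activity read through a Gal4 chimera. 24 h exposure. RT-PCR/CE fluorescence; upward curve fit referenced to DMSO.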

[17] = target: human Retinoic Acid Receptor gamma (RARg), RARG (gene 5916) (UniProt P13631); assay: ATG_RARg_TRANS: Attagene TRANS-FACTORIAL HepG2 Assay for human Retinoic Acid Receptor gamma (RARg) (AID 2283009; active = hit-call score of the fitted dose curve at least 0.9, where 1 is the maximum)
Sequence of human Retinoic Acid Receptor gamma (RARg), RARG (gene 5916) (P13631 whole entry, looked up, the tested form may be a part): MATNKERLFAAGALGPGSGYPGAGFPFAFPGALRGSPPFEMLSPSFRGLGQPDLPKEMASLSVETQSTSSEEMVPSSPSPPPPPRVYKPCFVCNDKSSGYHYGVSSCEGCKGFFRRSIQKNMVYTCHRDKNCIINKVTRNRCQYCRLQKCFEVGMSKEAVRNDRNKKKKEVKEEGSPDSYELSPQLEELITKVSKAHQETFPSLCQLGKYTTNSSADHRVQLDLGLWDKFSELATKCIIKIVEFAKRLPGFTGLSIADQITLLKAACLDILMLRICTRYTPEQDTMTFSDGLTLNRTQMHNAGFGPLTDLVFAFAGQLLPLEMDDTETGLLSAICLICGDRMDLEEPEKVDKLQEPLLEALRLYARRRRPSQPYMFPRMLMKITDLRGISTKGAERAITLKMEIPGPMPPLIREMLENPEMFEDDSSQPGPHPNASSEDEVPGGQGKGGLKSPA
In short: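 Readout: reporter transcript levels via RT-PCR, 6-FAM primer-extension labelling, HpaI digestion and capillary electrophoresis. Cells: HepG2 carrying transfected RARg-GAL4 chimera plus UAS reporter set. Dosing 24 h; DMSO negative control.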

[18] = target: human RAR-related Orphan Receptor beta (RORb), RORB (gene 6096) (UniProt Q92753); assay: ATG_RORb_TRANS: Attagene TRANS-FACTORIAL HepG2 Assay for human RAR-related Orphan Receptor beta (RORb) (AID 2283010; active = hit-call score of the fitted dose curve at least 0.9, where 1 is the maximum)
Sequence of human RAR-related Orphan Receptor beta (RORb), RORB (gene 6096) (Q92753 whole entry, looked up, the tested form may be a part): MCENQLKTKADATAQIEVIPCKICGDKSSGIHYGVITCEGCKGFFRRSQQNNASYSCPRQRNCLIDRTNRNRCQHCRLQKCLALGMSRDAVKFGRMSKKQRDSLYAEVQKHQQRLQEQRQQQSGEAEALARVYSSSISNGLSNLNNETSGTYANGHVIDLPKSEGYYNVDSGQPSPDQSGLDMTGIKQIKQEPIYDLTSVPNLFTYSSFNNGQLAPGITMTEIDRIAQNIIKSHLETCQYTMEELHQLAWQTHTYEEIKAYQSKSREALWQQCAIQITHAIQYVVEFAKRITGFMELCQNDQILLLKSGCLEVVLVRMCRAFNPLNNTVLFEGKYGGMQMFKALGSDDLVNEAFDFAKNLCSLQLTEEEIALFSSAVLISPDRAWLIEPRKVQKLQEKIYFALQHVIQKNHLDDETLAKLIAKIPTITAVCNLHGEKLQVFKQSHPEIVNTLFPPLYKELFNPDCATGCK
In short: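 HepG2, transient MRTU transfection (GAL4-UAS reporters, exogenous NR-Gal4 chimeras); 24 h compound exposure; total RNA → RT-PCR → 6-FAM primer extension → HpaI digest → CE fluorescence. Positive direction vs DMSO baseline.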

[19] = ATG_NF_kB_CIS: Attagene CIS-FACTORIAL HepG2 Assay for human Nuclear Factor Kappa B (NF-kB) (AID 2282991); conditions: HepG2 Attagene cis-factorial NF-kB reporter mRNA; actives raise or lower the signal
In short: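 Endogenous transcription factor activity in HepG2 was captured via cis-regulated reporter constructs; after 24 h dosing, reporter mRNA was reverse-transcribed, amplified, fluorescently labelled and sized by capillary electrophoresis, with activity fitted bidirectionally relative to DMSO.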

[20] = target: human Peroxisome Proliferator-activated Receptor alpha (PPARa), PPARA (gene 5465) (UniProt Q07869); assay: ATG_PPARa_TRANS: Attagene TRANS-FACTORIAL HepG2 Assay for human Peroxisome Proliferator-activated Receptor alpha (PPARa) (AID 2283001; active = hit-call score of the fitted dose curve at least 0.9, where 1 is the maximum)
Sequence of human Peroxisome Proliferator-activated Receptor alpha (PPARa), PPARA (gene 5465) (Q07869 whole entry, looked up, the tested form may be a part): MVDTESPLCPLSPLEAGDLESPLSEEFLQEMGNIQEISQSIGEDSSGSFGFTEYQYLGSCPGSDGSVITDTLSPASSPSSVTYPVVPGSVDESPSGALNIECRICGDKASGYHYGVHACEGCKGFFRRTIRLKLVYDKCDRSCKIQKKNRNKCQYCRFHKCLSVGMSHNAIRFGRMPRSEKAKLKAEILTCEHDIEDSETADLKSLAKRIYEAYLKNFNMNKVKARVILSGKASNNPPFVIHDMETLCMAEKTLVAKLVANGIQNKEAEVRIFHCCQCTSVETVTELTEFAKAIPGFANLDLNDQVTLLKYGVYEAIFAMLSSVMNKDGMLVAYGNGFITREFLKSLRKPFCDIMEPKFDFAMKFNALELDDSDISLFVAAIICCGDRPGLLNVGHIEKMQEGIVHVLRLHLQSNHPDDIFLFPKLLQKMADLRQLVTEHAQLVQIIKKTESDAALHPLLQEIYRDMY
In short: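 Transient HepG2 transfection, GAL4-UAS reporters, NR-Gal4 chimeras; 24 h compound exposure. Readout: reporter transcripts by RT-PCR, 6-FAM primer extension, HpaI digest, capillary electrophoresis. Positive direction vs DMSO baseline.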

Measured: AC50

CCOP(=S)(OCC)Oc1ccc2c(C)c(Cl)c(=O)oc2c1
inactive: [1] | [2] | [4] | [5] | [6] | [7] | [8] | [9] | [10] | [11] | [12] | [15] | [17] | [18]
active: [3] 2.75 µM | [13] 2.3 µM | [14] 9.56 µM | [16] 3.94 µM

CC(=NC#N)N(C)Cc1ccc(Cl)nc1
inactive: [1] | [2] | [19] | [3] | [4] | [5] | [6] | [7] | [8] | [9] | [11] | [13] | [14] | [15] | [16] | [17] | [18]

CSc1nnc(C(C)(C)C)c(=O)n1N
inactive: [1] | [2] | [19] | [3] | [4] | [5] | [6] | [7] | [8] | [9] | [11] | [12] | [13] | [14] | [17] | [18]

O=c1ccc(=O)[nH][nH]1
inactive: [1] | [2] | [19] | [3] | [4] | [5] | [6] | [7] | [8] | [9] | [11] | [14] | [15] | [16] | [18]

COc1cc(OC)nc(Sc2cccc(Cl)c2C(=O)O)n1
inactive: [1] | [2] | [19] | [3] | [4] | [5] | [6] | [7] | [8] | [9] | [11] | [14] | [15]

O=C(O)c1cc(Oc2ccc(C(F)(F)F)cc2Cl)ccc1[N+](=O)[O-]
inactive: [1] | [2] | [19] | [3] | [4] | [6] | [8] | [9] | [11] | [12] | [14] | [16] | [17]
active: [7] 29.2 µM | [13] 2.9 µM | [15] 37.1 µM

CC[C@H](C)[C@H]1O[C@]2(C=C[C@@H]1C)C[C@@H]1C[C@@H](C/C=C(\C)[C@@H](O[C@H]3C[C@H](OC)[C@@H](O[C@H]4C[C@H](OC)[C@@H](NC)[C@H](C)O4)[C@H](C)O3)[C@@H](C)/C=C/C=C3\CO[C@@H]4[C@H](O)C(C)=C[C@@H](C(=O)O1)[C@]34O)O2
inactive: [1] | [2] | [3] | [4] | [5] | [6] | [20] | [15] | [18]
active: [7] 1.93 µM | [8] 6.56 µM | [9] 5.75 µM | [11] 9.48 µM | [14] 1.68 µM
